# Screening results from PubChem BioAssay.
# TbPYK inhibitor: blocks Trypanosoma brucei pyruvate kinase | Q57TT1 | TbPYK enzyme, Kinase-Glo Plus ATP luminescence, 45 min | Potency, µM (top dose mostly 76.8 µM), without a hit: at the highest dose activity, negative = inhibition, most hits filed as inhibitors | actives 0.12% (n = 410,000); further: on the % scale 0 is the no-effect control and ±100 the full control effect; nearly all actives have a fitted effect of over 50% in size
#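 Luminescent Kinase-Glo Plus end-point after 45 min room-temperature reaction of T. brucei pyruvate kinase started with 130 uM ADP (final). Buffer TEA 50 mM pH 7.2 with KCl, MgCl2, BSA, Tween-20; titration-based qHTS with fitted concentration-effect curves.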
# RE007 growth inh: less growth of the S. pombe RE007 Vpr strain; S. pombe RE007 Vpr strain, BacTiter-Glo ATP luminescence, 24 h; Potency, µM (doses to about 92.2 µM), without a hit: at the highest dose activity change, negative = less growth, most hits filed as inhibitors; actives 0.21% (n = 360,000); AID 651644; active means well fitted falling curve with a large enough effect; inconclusive means small, poorly fitted or top-dose-only effect; inactive means no such curve, though single readings can be large or run the other way; further: on the % scale 0 is the no-effect control and ±100 the full control effect; nearly all actives have a fitted effect of over 50% in size
#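 Fission yeast RE007 carrying one integrated HIV-1 vpr copy, seeded at OD 0.01 in PMG+AL medium with 23 nL pinned compound. Grown 24 h at 30 degrees; viability read by BacTiter-Glo luminescence after 5 min.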
# Sm TGR inh: inhibitors of Schistosoma mansoni thioredoxin glutathione reductase. actives 3% (n = 360,000). purified TGR, DTNB reduction, TNB absorbance 405 nm. Q962Y6. Potency, µM (series often up to 114 µM), for the others: at the highest dose activity change, negative = inhibition, usual class: inhibitors; further: on the % scale 0 is the no-effect control and ±100 the full control effect; nearly all actives have a fitted effect of over 60% in size
#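 Kinetic colorimetric format: TGR-catalysed, NADPH-driven DTNB reduction monitored via TNB absorbance. Enzyme dispensed at 20 nM; compound exposure 15 min at room temperature before reaction start.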
# AmpC detergent: blocks E. coli AmpC beta-lactamase in detergent assay; P00811; AmpC hydrolysis of nitrocefin, absorbance 480 nm, 0.01% Triton; Potency, µM (titrated, usually from 114 µM), for the others: at the highest dose activity change, negative = inhibition, hits mostly inhibitors; actives 0.041% (n = 370,000);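 further: 0% = no-compound wells and -100% = no-enzyme wells; nearly all actives have a fitted effect of over 25% in size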
# Target sequence (P00811 whole entry, looked up): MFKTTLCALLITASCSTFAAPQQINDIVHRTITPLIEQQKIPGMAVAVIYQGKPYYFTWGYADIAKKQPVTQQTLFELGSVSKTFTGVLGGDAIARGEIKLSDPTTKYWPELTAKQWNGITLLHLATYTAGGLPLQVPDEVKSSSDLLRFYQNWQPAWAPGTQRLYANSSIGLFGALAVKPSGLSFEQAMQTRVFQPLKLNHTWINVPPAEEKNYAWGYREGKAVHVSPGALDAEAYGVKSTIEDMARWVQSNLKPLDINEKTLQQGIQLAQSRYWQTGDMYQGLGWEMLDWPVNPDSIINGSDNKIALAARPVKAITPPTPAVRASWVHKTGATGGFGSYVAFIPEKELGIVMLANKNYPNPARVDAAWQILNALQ
#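 AmpC (5.3 nM in the dispensed reagent) in 20 mM phosphate pH 7.0 with 0.01% (detergent screen) or 0.0001% Triton X-100 was preincubated with compounds for 15 min at room temperature. Nitrocefin was then added from an 800 uM solution, and hydrolysis was followed at 480 nm.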
# AmpC no deterg: inhibitors of E. coli AmpC beta-lactamase without detergent; P00811; AmpC nitrocefin hydrolysis, absorbance 480 nm, 0.0001% Triton; Potency, µM (top dose mostly 57.1 µM), for inactives: at the highest dose activity change, negative = inhibition, actives largely listed as inhibitors; actives 0.52% (n = 330,000);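 further: plate controls were no compound for no effect and no enzyme for full effect; nearly all actives have a fitted effect of over 20% in size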
#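 20 mM phosphate pH 7.0 + 0.01% (detergent screen) or 0.0001% Triton X-100; 5.3 nM AmpC reagent; cpd preinc 15 min RT; nitrocefin (800 uM stock) to start; A480 q20 s × 4 min; Activity was normalised to no-enzyme and no-compound control wells.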
# SARS PLP yeast: inhibitors of SARS-CoV papain-like protease in yeast | S. cerevisiae expressing SARS-CoV PLpro, growth rescue | Potency, µM (titrated, usually from 32.9 µM), for the others: top-dose activity, positive = growth rescue, hits mostly activators | actives 0.19% (n = 330,000); calls by dose curve; further: 0% is about no effect; nearly all actives have a fitted effect of over 55% in size
# * marks the source's active call; other numbers are inactive results; ? = inconclusive; / = no result shown; [ ] = another dose, or the depositor's remark. Compounds with a hit are over-represented: about 3.3% of the library has one in this group of screens. Unless noted, the call rests on the fitted dose curve; in most records, active means well fitted curve in the direction sought with a large enough effect; inconclusive means small, poorly fitted or top-dose-only effect, or another doubt; inactive means no such curve, though single readings can be large; an effect the other way counts as inactive or inconclusive. Potency means the concentration at half of the fitted maximal effect.
SMILES,TbPYK inhibitor,RE007 growth inh,Sm TGR inh,AmpC detergent,AmpC no deterg,SARS PLP yeast
O=C(/C=C/c1ccco1)NCC(=O)N/N=C/c1ccc(Cl)cc1,-5%,7%,14µM*,4%,-24%,0%
O=C1NC(=O)N(c2ccc(Cl)cc2)C(=O)/C1=C/c1coc2ccc(O)cc2c1=O,?,-9%,1µM*,1%,-33%,1%
CCOC(=O)C1CCN(S(=O)(=O)c2ccc(N3CCCCS3(=O)=O)cc2)CC1,2%,/,7%,10%,/,/
COc1cc(NC(=S)NCc2ccco2)cc(OC)c1OC,-4%,13%,-35%,-14%,1%,1%
CSc1ncc(C(=O)NCc2ccc(C)cc2)c(-c2ccccc2)n1,0%,/,5%,10%,/,/
Cc1ccc2cc(CN(Cc3ccco3)S(=O)(=O)c3c(C)ccc4nsnc34)c(=O)[nH]c2c1,-16%,-11%,8.9µM*,-1%,-30%,-8%
Cc1nn(-c2ccccc2)c(C)c1C(=O)OCC(N)=O,0%,-3%,0%,?,-2%[11.4 µM],2%
CCOc1ccc(N2CSC3=C(C#N)C(c4ccco4)CC(=O)N3C2)cc1 (stereo not given),-6%,-2%,25µM*,2%,-29%,4%
COc1ccc(CCNC(=O)Cn2c([N+](=O)[O-])cnc2C)cc1OC,-5%,-2%,0%,5%,-20%,0%
Cc1cc(Cl)ccc1Oc1ccccc1C(=O)CC#N,2%,16%,-1%,10%,4µM*,-4%
Cc1cc(C)c(S(=O)(=O)c2ccccc2C)c(Oc2ccccc2)n1,4%,10%,7%,0%,-7%,8%
Cc1ccc(S(=O)(=O)C(CNS(=O)(=O)c2ccc(F)c(C(F)(F)F)c2)c2ccco2)cc1 (stereo not given),5%,/,0.32µM*,0%,/,/
Cn1ccc2c(OCC(=O)Nc3cc(C(F)(F)F)ccc3Cl)cccc2c1=O,-5%,/,-4%,-1%,/,/
Cc1cccc(C(=O)n2nc(-c3cccnc3)nc2NCc2ccc(F)cc2)c1,0%,/,2%,3%,/,/
O=C(CSc1nnc(CNC(=O)c2c(F)cccc2Cl)o1)Nc1ccccc1F,-3%,/,1%,15%,/,/
Cc1ccc2cn[nH]c2c1NC(=S)NC(=O)c1ccccc1,-3%,-28%,14µM*,-2%,-27%,2%
O=C(/C=C\c1ccc(-c2ccccc2)o1)c1ccccc1,-16%,6%,11µM*,?,-27%,8%
N#CC1C(=O)c2ccccc2C1c1ccccc1 (stereo not given),-25%,8.9µM*,/,/,/,/
O=C(CSc1n[nH]c(-c2ccccc2)n1)NCCCc1ccccc1,4%,/,0%,17%,/,/
CN1CCN(C(c2ccc(C(F)(F)F)cc2)c2cc(Cl)c3cccnc3c2O)CC1 (stereo not given),/,/,0.63µM*,-7%,1%,-15%
C/C(=N\NC(=S)NC(C)C)c1ccco1,-2%,9%,4µM*,-8%,-15%,1%
Clc1ccc(Cn2c(/C=C/c3ccco3)nc3ccccc32)cc1,-11%,17%,28µM*,?,-33%,-20%
O=C(CSC1=NS(=O)(=O)c2ccccc21)Nc1ccccc1,?,-25%,2.5µM*,?,-29%,-6%
COc1ccc(-c2nc3ccccc3s2)cc1NC(=O)c1cccc([N+](=O)[O-])c1C,-9%,/,-1%,-5%,/,/
COc1cccc(OC)c1-c1cc(C(=O)NC2(C(=O)O)C3CC4CC(C3)CC2C4)nn1-c1ccnc2cc(Cl)ccc12 (stereo not given),-9%,/,/,/,/,/
COCCn1c(SCc2cccnc2)nnc1-c1ccco1,9%,-5%,28µM*,-8%,-16%,0%
